Assay results: PubChem BioAssay (NCATS)
Inconclusive results are not listed. Active and inactive are the calls of the source. Unless noted, calls follow the shape of the dose curve; as a rule, active = well fitted curve in the direction sought with a large enough effect; inconclusive = small, poorly fitted or top-dose-only effect, or another doubt; inactive = no such curve, though single readings can be large; an effect the other way counts as inactive or inconclusive.

What was measured:
[1] = molecular target: Lysosomal acid glucosylceramidase (Homo sapiens) (UniProt P04062); test: Glucocerebrosidase-p2 (AID 348; in the data active = potency below about 10 µM; also: potency is read from the fitted curve at half-maximal effect); conditions: purified GBA, blue fluorogenic substrate, 40 min
Summary of the method: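 Compounds titrated from 0.6 nM upwards against 0.2 nM enzyme in pH 5.9 citric acid/KH2PO4, taurocholate, tween-20; blue fluorogenic substrate 80 uM, 40 min room temperature, stopped and read Ex 365/Em 440 for AC50.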

[2] = AP1 Signaling Pathway (AID 357; active = well fitted curve in either direction with a large enough effect, not every such curve was filed as active;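 also: ME-180 reporter cells stimulated with EGF at its EC50 level; % is scaled to controls: 0 for no effect and ±100 for the full control effect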); conditions: ME-180 AP-1-bla reporter, EGF-induced, beta-lactamase ratio, 5 h; at 7.69 µM (top of the series) unless noted
Summary of the method: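 Beta-lactamase reporter under AP-1 response element, ME-180 background. Stimulus: EC50 EGF. Compound exposure 5 h, 37 °C. Detection: CCF4, 2.5 h RT, 460/530 nm. Values: AC50 from titration.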

[3] = molecular target: Cytochrome P450 1A2 (Homo sapiens) (UniProt P05177); test: p450-cyp1a2 (AID 410; calls by dose curve; also: potency is read from the fitted curve at half-maximal effect); conditions: recombinant CYP1A2, luciferin-ME demethylation, luminescence; series mostly up to 57 µM
Summary of the method: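 Human CYP1A2 (20nM) demethylated Luciferin-ME at its Km (100uM) in 100mM KPO4. After 10 min compound preincubation, NADPH regeneration ran the reaction 60 min at room temperature. Luciferin was read by luminescence, normalized to 57 uM furafylline.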

[4] = NFAT Signaling Pathway (AID 444; active = well fitted curve in either direction with a large enough effect, not every such curve was filed as active;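 also: carbachol stimulus at about its EC50 of 1 µM final; % is scaled to controls: 0 for no effect and ±100 for the full control effect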); conditions: Jurkat NFAT-bla M1, carbachol, beta-lactamase ratio, 5 h; at 7.69 µM (top of the series) unless noted
Summary of the method: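 Read-out: CCF4 FRET ratio (460 nm/530 nm) after 1 h RT dye loading, used for %activity and AC50 from titration series. Cells: Jurkat NFAT-β-lactamase/M1 line, treated with compound plus 1 uM carbachol for 5 h, 37 °C.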

[5] = Stat Signaling Pathway (AID 446; active = well fitted curve in either direction with a large enough effect, not every such curve was filed as active;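 also: ME-180 cervical cancer cells given 40 pM IL-6 alongside compound; SIE-controlled beta-lactamase reporter measured as 460/530 nm FRET emission ratio; % is scaled to controls: 0 for no effect and ±100 for the full control effect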); conditions: ME-180 SIE beta-lactamase reporter, IL-6 stimulated, 5 h; at 7.69 µM (top of the series) unless noted
Summary of the method: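 ME-180 SIE-bla cells; overnight plating; cpd + IL-6 40 pM, 5 h, 37 C; LiveBLAzer 2.5 h RT; 460/530 nm emission ratio. Normalized to 300 pM IL-6 and 125 nM JAK inhibitor controls.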

[6] = molecular target: Glucocorticoid receptor (Homo sapiens) (UniProt P04150); test: GR-GFP Redistribution (AID 450;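 active = compounds whose dose series gives a full or clear partial fitted curve of increased nuclear translocation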; also: potency is read from the fitted curve at half-maximal effect); conditions: U2OS GR-GFP nuclear translocation, laser cytometry, 2 h
[7] = molecular target: Glucocorticoid receptor (Homo sapiens) (UniProt P04150); test: GR-EFC Redistribution (AID 451; calls by dose curve; also: potency is read from the fitted curve at half-maximal effect); conditions: CHO-K1 GR-EFC translocation, beta-gal luminescence, 2 h
Summary of the method: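 Translocation of GR-ED fusion to nuclear EA restores b-gal, read by luminescence after 1 h room-temperature detection. Engineered CHO-K1 biosensor cells, 1,000/well, exposed 2 h at 37 C to titrations up to 46 uM final.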

[8] = molecular target: Mitogen-activated protein kinase 10 (Mus musculus) (UniProt Q61831); test: JNK3 AlphaScreen Assay (AID 530; active = well fitted curve in either direction with a large enough effect, not every such curve was filed as active;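 also: kinase came from lysate of stimulated human HepG2 cells; signal reports phosphorylation of biotinylated GST-cJun 1-79 at Ser73 with 10 µM ATP; % is scaled to controls: 0 for no effect and ±100 for the full control effect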); conditions: JNK3 lysate, c-Jun phosphorylation; series mostly up to 57.1 µM
Summary of the method: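 Room-temperature AlphaScreen kinase assay; pre-activated HepG2 lysate as JNK3 source, biotin-GST-cJun(1-79) substrate, 10 uM ATP, compound 15 min preincubation.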

[9] = molecular target: Cytochrome P450 3A4 (Homo sapiens) (UniProt P08684); test: qHTS Assay for Inhibitors and Substrates of Cytochrome P450 3A4 (AID 884); conditions: recombinant CYP3A4, Luciferin-PPXE luminescence; series mostly up to 57.1 µM; also: potency is read from the fitted curve at half-maximal effect; nearly all actives have a fitted effect of over 50% in size
Summary of the method: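 20 nM human CYP3A4 with 25 uM Luciferin-PPXE (at KM) in 200 mM KPO4, preincubated 10 min with compound; NADPH regeneration started a 60 min RT reaction. Luciferin detected by luminescence, normalized to 57 uM ketoconazole as full inhibition.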

[10] = molecular target: Cytochrome P450 3A4 (Homo sapiens) (UniProt P08684); test: qHTS Assay for Activators of Cytochrome P450 3A4 (AID 885); conditions: recombinant CYP3A4, Luciferin-PPXE luminescence, 60 min; series mostly up to 57.1 µM; also: nearly all actives have a fitted effect of over 65% in size
Summary of the method: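 20nM CYP3A4 + 25uM Luciferin-PPXE (=KM), 200mM KPO4; cpd 10 min RT; NADPH regen, 60 min RT; stop w/ detection buffer, 20 min; luminescence. Normalized to 57 uM ketoconazole.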

[11] = molecular target: Ubiquitin carboxyl-terminal hydrolase 1 (Homo sapiens) (UniProt O94782); test: Inhibitors of USP1/UAF1: Pilot qHTS (AID 504865); conditions: purified USP1/UAF1, Ub-rhodamine cleavage fluorescence; series mostly up to 54.9 µM;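 also: rhodamine fluorescence freed from ubiquitin-rhodamine substrate followed over time; top concentration of the series differs between compounds; % is scaled to controls: 0 for no effect and ±100 for the full control effect; nearly all actives have a fitted effect of over 35% in size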
Summary of the method: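 1nM USP1/UAF1 + cpd, 15 min RT; start w/ Ub-Rho 150nM final; kinetic FL 480/540 nm, 6 reads q60 s. Buffer 50mM HEPES pH 7.8, 0.5mM EDTA, 1mM TCEP, 0.01% Tween-20, 0.1 mg/ml BSA.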

[12] = Primary qHTS for small molecule stabilizers of the endoplasmic reticulum resident proteome: Secreted ER Calcium Modulated Protein (SERCaMP) assay (AID 1508630); conditions: SH-SY5Y GLuc-SERCaMP (Gaussia luciferase released on ER calcium loss) secretion, thapsigargin, luminescence; series mostly up to 38.4 µM; also: % is scaled to controls: 0 for no effect and ±100 for the full control effect
Summary of the method: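 GLuc-SERCaMP-expressing SH-SY5Y cells, pretreated 16 h with compound, are challenged with thapsigargin to empty ER calcium stores; after 4 h, coelenterazine is added directly to the medium and luminescence is imaged.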

[13] = molecular target: 3',5'-cyclic-AMP phosphodiesterase 4B (Homo sapiens) (UniProt Q07343); test: qHTS Assay for Inhibitors of PDE-IV (AID 607; active = well fitted activation curve with a large enough effect in the main read-out, with a control signal flat, not every such curve was filed as active; also: % of control where 0% means no effect); conditions: HEK293 ACTOne CNG channel cells, membrane potential fluorescence; series mostly up to 22.9 µM
Summary of the method: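 ACTOne HEK293 cells carry a modified cAMP-gated CNG channel and express endogenous PDE4; plated 1000 cells/well, compounds up to 22.9 uM final. Membrane-potential dye fluorescence (ex 535/em 590) was read; parental cells received 10 uM forskolin + 100 uM RO 20-1724.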

[14] = Confirmation and Secondary Assay for Modulators of Hemoglobin Beta Chain Splicing at IVS2 654 locus (AID 910); conditions: HeLa EGFP-654 splicing reporter, GFP fluorescence, 48 h; series mostly up to 38.3 µM;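 also: HeLa cells stably carrying EGFP split by mutant beta-globin IVS2-654 intron; per-well total GFP intensity by laser scanning cytometry after 2-day treatment; % of control where 0% means no effect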
Summary of the method: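 Readout: per-well total peak green fluorescence (488 nm ex, 500–520 nm em) from objects 5–250 µm, reflecting correct splicing of an EGFP-654 reporter. Compounds were applied for 2 days at 37 °C to overnight-plated HeLa EGFP-654 cells; controls were DMSO and 500 nM IVS2-654 PNA.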

[15] = Confirmation and Secondary Assay for Modulators of Hemoglobin Beta Chain Splicing at IVS2 705 locus (AID 930); conditions: HeLa EGFP-705 splicing reporter, GFP fluorescence, 48 h; series mostly up to 38.3 µM;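 also: HeLa cells stably expressing the EGFP-705 splicing reporter; GFP fluorescence per well restored by corrected splicing of the IVS2-705 intron in EGFP; % of control where 0% means no effect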
Summary of the method: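 HeLa EGFP-705 reporter; 500 cells/well, o/n 37C 5% CO2; cpd 2 d; 488 ex/500-520 em laser scan; total peak GFP intensity/well. Ref: 500 nM […] antisense PNA.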

[16] = qHTS Assay for Identification of Small Molecule Agonists for Hypoxia Response Element Signaling Pathway (AID 914; active = well fitted activation curve with a large enough effect in the signal ratio, with a control signal flat, not every such curve was filed as active; the % refers to the signal ratio; also: potency is read from the fitted curve at half-maximal effect; as to activation: % of control where 0% means no effect); conditions: ME-180 (cervical carcinoma) HRE-bla reporter, beta-lactamase ratio, CoCl2, 17 h; activation: hits give high values
Summary of the method: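 Read-out: CCF4 FRET ratio of 460nm to 530nm emission (excitation 405nm) after 2.5 hours at room temperature, taken from HRE-bla ME-180 cells that had been exposed to compound and EC50 CoCl2 for 17 hours.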

[17] = molecular target: Dual specificity protein kinase CLK4 (Homo sapiens) (UniProt Q9HAZ1); test: qHTS Assay for Inhibitors of CDC-like Kinase 4 (ADP-FP Assay) (AID 1795); conditions: Transcreener ADP fluorescence polarization; series mostly up to 50 µM;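 also: recombinant human CLK4 phosphorylating RS repeat peptide at 1 µM ATP; % is scaled to controls: 0 for no effect and ±100 for the full control effect; nearly all actives have a fitted effect of over 60% in size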
Summary of the method: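 FP readout: Orange Transcreener ADP2 tracer (4 nM) plus ADP antibody, read after 30 min at room temperature. Kinase step: 6.25 nM Clk4, 100 uM RS peptide, 1 uM ATP, pH 7.5, 1 h.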

[18] = molecular target: Cytochrome P450 2C19 (Homo sapiens) (UniProt P33261); test: qHTS Assay for Inhibitors and Substrates of Cytochrome P450 2C19 (AID 899); conditions: recombinant CYP2C19, luciferin-H EGE luminescence; series mostly up to 57.1 µM; also: potency is read from the fitted curve at half-maximal effect; nearly all actives have a fitted effect of over 60% in size
Summary of the method: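 Luminescence readout of luciferin formed from 10uM Luciferin-H EGE (KM level) by 5 nM CYP2C19 in 50mM KPO4. 60 min NADPH-driven reaction at 37C after 10 min compound preincubation; data scaled to 57uM ketoconazole inhibition.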

[19] = molecular target: Cytochrome P450 2D6 (Homo sapiens) (UniProt P10635); test: qHTS Assay for Inhibitors and Substrates of Cytochrome P450 2D6 (AID 891); conditions: recombinant CYP2D6, luciferin-ME EGE luminescence; series mostly up to 57.1 µM; also: potency is read from the fitted curve at half-maximal effect; nearly all actives have a fitted effect of over 60% in size
Summary of the method: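 Human CYP2D6 (5 nM) with 30 uM Luciferin-ME EGE (at Km) in 100 mM KPO4, compound preincubated 10 min, then NADPH regeneration system for 60 min at room temperature. Luciferin read by luminescence; normalized to 1.43 uM quinidine.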

Cytochrome P450 1A2 (Homo sapiens), sequence (P05177 whole entry, looked up): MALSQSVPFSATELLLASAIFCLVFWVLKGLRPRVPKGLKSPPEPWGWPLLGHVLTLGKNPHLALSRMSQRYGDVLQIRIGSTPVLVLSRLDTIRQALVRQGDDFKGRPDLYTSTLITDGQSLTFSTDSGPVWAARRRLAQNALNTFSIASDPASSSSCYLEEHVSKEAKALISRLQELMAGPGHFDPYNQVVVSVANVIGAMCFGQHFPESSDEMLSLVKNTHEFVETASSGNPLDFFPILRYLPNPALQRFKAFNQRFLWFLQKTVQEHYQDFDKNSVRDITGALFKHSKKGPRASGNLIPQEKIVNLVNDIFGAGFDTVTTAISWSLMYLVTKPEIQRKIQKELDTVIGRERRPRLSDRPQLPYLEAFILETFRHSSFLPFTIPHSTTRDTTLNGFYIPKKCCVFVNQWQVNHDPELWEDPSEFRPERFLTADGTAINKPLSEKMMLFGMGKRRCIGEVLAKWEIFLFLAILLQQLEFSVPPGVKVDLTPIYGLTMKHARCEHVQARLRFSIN
Ubiquitin carboxyl-terminal hydrolase 1 (Homo sapiens), sequence (O94782 whole entry, looked up): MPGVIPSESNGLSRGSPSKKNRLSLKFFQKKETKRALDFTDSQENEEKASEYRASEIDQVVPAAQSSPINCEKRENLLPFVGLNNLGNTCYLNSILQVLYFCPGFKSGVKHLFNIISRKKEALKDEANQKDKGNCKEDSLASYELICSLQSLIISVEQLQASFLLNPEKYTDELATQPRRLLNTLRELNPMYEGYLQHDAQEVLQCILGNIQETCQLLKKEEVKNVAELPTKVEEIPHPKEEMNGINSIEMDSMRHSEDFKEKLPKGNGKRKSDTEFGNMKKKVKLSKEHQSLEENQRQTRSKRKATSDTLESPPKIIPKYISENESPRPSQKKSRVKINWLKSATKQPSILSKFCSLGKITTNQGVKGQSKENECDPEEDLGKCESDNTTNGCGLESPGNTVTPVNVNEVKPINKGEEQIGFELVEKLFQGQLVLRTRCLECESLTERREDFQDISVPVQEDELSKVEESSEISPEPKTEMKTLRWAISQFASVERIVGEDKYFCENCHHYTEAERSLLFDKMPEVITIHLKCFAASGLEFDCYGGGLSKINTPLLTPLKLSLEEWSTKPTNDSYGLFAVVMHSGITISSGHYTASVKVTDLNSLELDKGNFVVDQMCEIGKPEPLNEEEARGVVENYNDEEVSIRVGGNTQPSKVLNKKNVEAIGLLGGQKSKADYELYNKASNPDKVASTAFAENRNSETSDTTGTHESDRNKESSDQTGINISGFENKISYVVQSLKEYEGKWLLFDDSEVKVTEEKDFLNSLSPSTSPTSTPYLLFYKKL
Cytochrome P450 3A4 (Homo sapiens), sequence (P08684 whole entry, looked up): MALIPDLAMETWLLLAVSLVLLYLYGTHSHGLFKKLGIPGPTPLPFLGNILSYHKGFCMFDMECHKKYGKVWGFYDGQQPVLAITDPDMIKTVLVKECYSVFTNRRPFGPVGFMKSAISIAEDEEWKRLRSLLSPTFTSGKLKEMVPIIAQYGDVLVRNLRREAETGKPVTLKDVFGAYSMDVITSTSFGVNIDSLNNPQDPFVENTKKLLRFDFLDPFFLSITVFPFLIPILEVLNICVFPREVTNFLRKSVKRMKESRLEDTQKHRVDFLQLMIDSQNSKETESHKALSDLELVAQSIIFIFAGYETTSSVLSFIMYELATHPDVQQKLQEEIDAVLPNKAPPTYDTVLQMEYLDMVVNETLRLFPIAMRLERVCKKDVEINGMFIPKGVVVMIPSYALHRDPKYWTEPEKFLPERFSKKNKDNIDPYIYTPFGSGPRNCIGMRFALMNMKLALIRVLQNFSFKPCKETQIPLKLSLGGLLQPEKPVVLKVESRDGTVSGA
Lysosomal acid glucosylceramidase (Homo sapiens), sequence (P04062 whole entry, looked up): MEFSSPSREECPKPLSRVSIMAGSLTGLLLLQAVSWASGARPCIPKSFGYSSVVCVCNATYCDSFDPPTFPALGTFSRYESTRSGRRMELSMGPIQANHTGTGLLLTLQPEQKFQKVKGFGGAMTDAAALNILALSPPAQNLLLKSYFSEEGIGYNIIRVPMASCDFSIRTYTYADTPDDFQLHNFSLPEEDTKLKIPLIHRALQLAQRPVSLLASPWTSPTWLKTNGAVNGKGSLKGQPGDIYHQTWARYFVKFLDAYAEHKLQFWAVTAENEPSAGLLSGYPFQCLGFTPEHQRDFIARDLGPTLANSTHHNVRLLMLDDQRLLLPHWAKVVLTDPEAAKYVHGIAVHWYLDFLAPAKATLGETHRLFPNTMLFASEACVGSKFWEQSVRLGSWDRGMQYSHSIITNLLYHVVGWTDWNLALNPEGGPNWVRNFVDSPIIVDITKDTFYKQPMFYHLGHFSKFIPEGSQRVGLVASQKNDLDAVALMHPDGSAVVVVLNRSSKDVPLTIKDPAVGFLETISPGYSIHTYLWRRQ
Glucocorticoid receptor (Homo sapiens), sequence (P04150 whole entry, looked up, the tested form may be a part): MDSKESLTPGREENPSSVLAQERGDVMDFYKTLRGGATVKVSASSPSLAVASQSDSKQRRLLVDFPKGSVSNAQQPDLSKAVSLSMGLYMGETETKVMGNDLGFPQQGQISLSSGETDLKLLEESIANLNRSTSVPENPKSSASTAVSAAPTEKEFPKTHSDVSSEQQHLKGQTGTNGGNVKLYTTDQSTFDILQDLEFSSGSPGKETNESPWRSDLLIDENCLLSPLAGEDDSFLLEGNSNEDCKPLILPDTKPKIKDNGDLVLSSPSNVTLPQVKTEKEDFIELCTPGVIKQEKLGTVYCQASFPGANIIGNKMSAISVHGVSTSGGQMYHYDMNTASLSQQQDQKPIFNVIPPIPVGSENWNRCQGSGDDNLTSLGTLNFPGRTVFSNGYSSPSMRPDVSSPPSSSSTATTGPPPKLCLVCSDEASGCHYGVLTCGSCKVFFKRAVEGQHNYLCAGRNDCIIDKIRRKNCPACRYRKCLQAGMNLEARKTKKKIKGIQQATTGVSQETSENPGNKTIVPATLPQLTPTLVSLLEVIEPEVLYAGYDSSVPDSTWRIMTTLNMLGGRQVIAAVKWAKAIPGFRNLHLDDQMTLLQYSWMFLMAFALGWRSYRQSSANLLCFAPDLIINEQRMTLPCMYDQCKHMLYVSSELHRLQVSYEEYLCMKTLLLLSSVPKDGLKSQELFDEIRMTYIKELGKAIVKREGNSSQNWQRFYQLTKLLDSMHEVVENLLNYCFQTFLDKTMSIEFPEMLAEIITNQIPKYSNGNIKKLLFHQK
3',5'-cyclic-AMP phosphodiesterase 4B (Homo sapiens), sequence (Q07343 whole entry, looked up): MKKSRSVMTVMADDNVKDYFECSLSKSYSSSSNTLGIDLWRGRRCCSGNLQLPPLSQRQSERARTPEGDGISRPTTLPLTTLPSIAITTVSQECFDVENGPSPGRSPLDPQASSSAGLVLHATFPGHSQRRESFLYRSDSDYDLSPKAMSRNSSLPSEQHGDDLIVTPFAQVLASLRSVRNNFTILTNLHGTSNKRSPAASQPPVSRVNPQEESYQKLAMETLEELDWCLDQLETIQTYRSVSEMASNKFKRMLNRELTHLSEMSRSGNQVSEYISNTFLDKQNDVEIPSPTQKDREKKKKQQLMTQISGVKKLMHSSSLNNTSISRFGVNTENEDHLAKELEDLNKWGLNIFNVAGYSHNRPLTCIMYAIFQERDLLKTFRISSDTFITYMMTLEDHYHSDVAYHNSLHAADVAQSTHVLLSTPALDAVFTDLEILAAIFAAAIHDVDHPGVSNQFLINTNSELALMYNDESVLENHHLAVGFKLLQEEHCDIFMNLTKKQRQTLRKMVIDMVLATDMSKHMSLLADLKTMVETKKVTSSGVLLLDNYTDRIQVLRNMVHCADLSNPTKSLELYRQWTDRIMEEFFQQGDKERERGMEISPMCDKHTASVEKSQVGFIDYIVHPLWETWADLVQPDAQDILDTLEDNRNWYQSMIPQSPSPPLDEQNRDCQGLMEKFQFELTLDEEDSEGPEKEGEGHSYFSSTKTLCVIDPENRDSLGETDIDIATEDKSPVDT
Cytochrome P450 2C19 (Homo sapiens), sequence (P33261 whole entry, looked up): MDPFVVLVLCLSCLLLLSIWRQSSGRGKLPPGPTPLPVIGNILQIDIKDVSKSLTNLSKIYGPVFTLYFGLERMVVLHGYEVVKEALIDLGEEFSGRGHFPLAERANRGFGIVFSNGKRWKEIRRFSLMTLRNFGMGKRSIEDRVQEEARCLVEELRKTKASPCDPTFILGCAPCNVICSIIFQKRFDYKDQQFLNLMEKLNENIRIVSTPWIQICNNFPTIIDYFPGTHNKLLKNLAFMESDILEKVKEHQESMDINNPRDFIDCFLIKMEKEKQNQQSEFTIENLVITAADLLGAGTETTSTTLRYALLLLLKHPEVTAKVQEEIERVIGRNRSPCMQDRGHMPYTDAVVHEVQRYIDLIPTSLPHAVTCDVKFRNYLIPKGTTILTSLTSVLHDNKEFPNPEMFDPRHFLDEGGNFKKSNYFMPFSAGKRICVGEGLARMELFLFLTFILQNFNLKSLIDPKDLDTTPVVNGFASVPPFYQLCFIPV
Dual specificity protein kinase CLK4 (Homo sapiens), sequence (Q9HAZ1 whole entry, looked up): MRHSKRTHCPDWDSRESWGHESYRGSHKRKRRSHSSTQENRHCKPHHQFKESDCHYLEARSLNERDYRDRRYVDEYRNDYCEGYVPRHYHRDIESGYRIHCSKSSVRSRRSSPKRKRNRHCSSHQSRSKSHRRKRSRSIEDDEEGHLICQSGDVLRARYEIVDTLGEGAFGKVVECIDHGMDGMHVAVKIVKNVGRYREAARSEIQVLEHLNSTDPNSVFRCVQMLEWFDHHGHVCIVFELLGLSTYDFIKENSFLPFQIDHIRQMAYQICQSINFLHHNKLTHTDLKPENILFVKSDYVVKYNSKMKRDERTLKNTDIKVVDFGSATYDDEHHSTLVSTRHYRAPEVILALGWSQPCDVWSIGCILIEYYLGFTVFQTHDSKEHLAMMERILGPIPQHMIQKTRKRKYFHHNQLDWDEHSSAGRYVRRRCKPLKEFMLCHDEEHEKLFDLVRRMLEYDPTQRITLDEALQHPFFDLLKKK

COc1cccc(Cn2c(=O)c(-c3cccc(C#N)c3)nc3cnc(OC)nc32)c1
inactive: Potency [1] > 11.4 µM | activity change, negative = inhibition [2] -6.86% | activity change, negative = inhibition [4] -8.15% | activity, negative = inhibition [5] -4.38% | Potency [6] > 9.22 µM | Potency [7] > 46 µM | Potency [8] | Potency [10] | Potency [11] | outcome [12]
active: Potency [3] 10 µM | Potency [9] 3.16 µM

CN(Cc1ccco1)c1ccnc(-c2ccoc2)n1
inactive: Potency [1] > 11.4 µM | activity change, negative = inhibition [2] 12% | activity change, negative = inhibition [4] -2.04% | activity, negative = inhibition [5] -14.2% | Potency [6] > 46 µM | Potency [7] > 46 µM | Potency [8] | Potency [13] | Potency [14] | outcome [15] | Potency [11] | outcome [12]
active: Potency [3] 12.6 µM

Clc1ccccc1-c1nc(NCCN2CCOCC2)c2ccccc2n1
inactive: activity change, negative = inhibition [2] 16% | activity change, negative = inhibition [4] -7.69% | activity, negative = inhibition [5] -5.23% | Potency [6] > 46 µM | Potency [8] | Potency [13] | Potency [10] | Potency [17] | Potency [11] | outcome [12]
active: Potency [3] 12.6 µM | Potency [16] 3.16 µM

COc1ccc(CNc2ccnc(-c3ccccc3Cl)n2)c(OC)c1
active: Potency [3] 5.01 µM | Potency [18] 1.26 µM
inactive: activity change, negative = inhibition [2] -21.2% | activity change, negative = inhibition [4] -26% | activity, negative = inhibition [5] -16.2% | Potency [6] > 46 µM | Potency [7] > 46 µM | Potency [8] | Potency [13] | Potency [10] | activation [16] -15.3% | Potency [17] | outcome [12]

CN(Cc1ccco1)c1ccnc(-c2cccnc2)n1
inactive: Potency [1] > 11.4 µM | activity change, negative = inhibition [2] 16.2% | activity change, negative = inhibition [4] -13.4% | activity, negative = inhibition [5] 17.8% | Potency [6] > 46 µM | Potency [7] > 46 µM | Potency [8] | Potency [13] | Potency [10] | Potency [11] | outcome [12]
active: Potency [3] 0.794 µM | Potency [19] 7.94 µM | Potency [18] 6.31 µM

CCC(=O)O[C@@H]1CC(=O)O[C@H](C)C/C=C/C=C/[C@@H](O)[C@H](C)C[C@H](CC=O)[C@H](OC2O[C@H](C)[C@@H](O[C@H]3C[C@@](C)(O)[C@@H](OC(=O)CC)[C@H](C)O3)[C@H](N(C)C)[C@H]2O)[C@H]1OC (stereo partly drawn)
inactive: outcome [12]

CC(=O)NCCNc1ncnc2ccc(-c3ccc(C(=O)N(C)C)cc3)cc12
inactive: Potency [1] > 11.4 µM | activity change, negative = inhibition [2] -14.6% | activity change, negative = inhibition [4] -1.21% | activity, negative = inhibition [5] -0.482% | Potency [6] > 46 µM | Potency [7] > 46 µM | Potency [8] | Potency [13] | Potency [14] | outcome [15] | Potency [11] | outcome [12]
active: Potency [3] 25.1 µM
